In PubChem BioAssay (NCI) one finds growth data, which are given here for 38 compounds.

Compounds without any hit were thinned out: in the full panel of roughly 83,000, 20% have a hit.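 For each line, cells grew in 96-well plates with the test compound present at a single concentration for 48 hours.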 Unmarked numbers belong to inactive results. The source made the active and inactive calls. The calls were made as follows: active = growth percent below 10; inactive = the rest.

For one assay, the system named is MDA-MB-231 breast. Put plainly: NCI-60 one-dose screen, 48 h (100 = growth as untreated, 0 = no growth, -100 = all killed). To be noted: 10 µM unless noted.
Consider `CSc1nc(NCCN2CCOCC2)c(C#N)c(-c2cccc([N+](=O)[O-])c2)n1`, for which the growth was 86.3%.

`N#Cc1c(-c2ccc(Cl)cc2)nc(N=Nc2c(O)[nH]c3ccc(Cl)cc23)nc1N1CCOCC1`: the growth is 82.9%.

Take `Cc1ccc(NS(=O)(=O)c2ccc(-c3cnc(C4CC4)o3)cc2)cc1C`: the growth is 40.1%.

Take `Oc1ccccc1-c1nnc(CNc2ccc(Cl)cc2)o1`: the growth was 46.9%.

The next assay has as its system RXF 393 renal. The description is as above. The conditions noted are these: 10 µM unless noted.
With `N#C/C(=C\c1ccc(-c2ccc(Cl)c(Cl)c2)o1)c1nc(-c2ccco2)cs1`, the growth is 121%.

In the case of `CC(C)C1=C[C@@]23CC[C@@H]4[C@](C)(CCC[C@@]4(C)C(=O)N4CCCNCC4)[C@H]2C[C@@H]1[C@H]1C(=O)CCC(=O)[C@H]13`, the growth was 104%.

For `COc1ccc(CCNc2nc(SC)nc(-c3cccc([N+](=O)[O-])c3)c2C#N)cc1OC`, the growth is 90.1%.

As for `Cc1cc(NS(=O)(=O)c2ccc(-c3cnc(C4CC4)o3)cc2)ccc1Cl`, the growth is -10.7% (active).

Consider `COc1ccc(-c2cc(C(=O)N=Nc3c(O)[nH]c4ccc(Br)cc34)no2)cc1`, for which the growth was 107%.

`CCCOc1cc2ccccc2cc1C(=O)Nc1nc(NC)c2c(ccc3nccc32)[nH]1`: the growth is -71.7% (active).

Consider `CCCCN(CCCC)CCCn1c(-c2ccccc2)ccc1-c1ccccc1`, for which the growth is 82.8%.

Turning to `Cc1nc2ccccc2n1C(=O)C[C@@H]1NC(=S)NC1=O`, the growth is 108%.

Take `N#CCCN=Nc1c(O)[nH]c2ccc([N+](=O)[O-])cc12`: the growth was 106%.

Consider `Cc1cc(N2CCOCC2)nc(NCc2cc(Nc3ccnc4cc(Cl)ccc34)ccc2F)n1`, for which the growth is -92.4% (active).

In the case of `Nc1n[nH]c2ccc([C@@H]3Nc4cc5c(cc4[C@H]4C6CCC(C6)[C@@H]34)C(=O)NC5)cc12` (some centres not stated), the growth is 27.1%.

Turning to `c1ccc(-c2c(-c3ccccc3)[n+](Cc3ccc4ccccc4c3)c(-c3ccc(-c4nc5ccccc5s4)cc3)n2Cc2ccc3ccccc3c2)cc1`, the growth is -95.6% (active).

For `C=CC(=O)Nc1cccc(-c2nc(SC)nc(NCc3ccccc3)c2C#N)c1`, the growth was 21.9%.

Consider `CCCOc1ccc2nc(NC(=O)OC)[nH]c2c1`, for which the growth was 18.2%.

Take `COc1cccc(/C=C2\Oc3cc(OCCN4CCCC4)ccc3C2=O)c1`: the growth is 97.5%.

In the case of `COc1ccc(/C=C2\Oc3cc(OCCCCN4CCCC4)ccc3C2=O)cc1`, the growth was 74.5%.

As for `COc1cccc(-c2nn(C(C)(C)C)cc2-c2ccnc(NCCCNS(=O)(=O)c3cccc4ccccc34)c2)c1`, the growth was 109%.

For the compound `COc1cccc(-c2nc3sccn3c2-c2ccnc(NCCCNS(=O)(=O)c3c(Cl)cccc3Cl)c2)c1`, the growth is 74.7%.

Turning to `O=C1c2cc3c(cc2-c2c1c1cc(F)c(F)cc1c(=O)n2CCCn1ccnc1)OCO3`, the growth is -22.4% (active).

With `O=C(/C=C/c1cccc(Cl)c1)c1ccc(O)c(CN2CCN(c3cc4c(cc3F)c(=O)c(C(=O)O)cn4C3CC3)CC2)c1`, the growth is 39.5%.

In the case of `CCCn1c(=O)[nH]c(N)c([C@H]2c3ccccc3Oc3[nH]c(=O)n(CCC)c(=O)c32)c1=O`, the growth is 98.2%.

Regarding `N#CCCN=Nc1c(O)[nH]c2ccc(F)cc12`, the growth is 103%.

For `COc1ccc(-c2n[nH]nc2-c2csc3ccccc23)cc1OC`, the growth is 23.5%.

For `COc1cc(/C=C/c2cc(O)c3cc(C(C)=O)c(=O)oc3c2)cc2c1O[C@]1(C)CC[C@@H](O)C(C)(C)[C@H]1C2`, the growth is -58.5% (active).

Consider `O=C(N=Nc1c(O)[nH]c2ccc(Br)cc12)c1cc(-c2ccccc2)on1`, for which the growth was 117%.

Regarding `CSc1nc(NCc2ccccc2)c(C#N)c(-c2cccc([N+](=O)[O-])c2)n1`, the growth is 102%.

Regarding `O=S(=O)(Nc1ccc(Cl)c(F)c1)c1ccc(-c2cnc(C3CC3)o2)cc1`, the growth is -7.66% (active).

On to `CC1(C)CC[C@]2(C(=O)Nc3ccccn3)CC[C@]3(C)C(=CC[C@@H]4[C@@]5(C)C/C(=C/c6cccnc6)C(=O)C(C)(C)[C@@H]5CC[C@]43C)[C@H]2C1`, for which the growth was 33.3%.

As to `O=S(=O)(Nc1ccc(Br)c(Cl)c1)c1ccc(-c2cnc(C3CC3)o2)cc1`, the growth was -10.6% (active).

For `C=C(C)[C@@H]1CC[C@]2(C(N)=O)CC[C@]3(C)[C@H](CC[C@@H]4[C@@]5(C)C/C(=C/c6ccco6)C(=O)C(C)(C)[C@@H]5CC[C@]43C)[C@@H]12`, the growth is 94.2%.

Consider `Cc1nc2c3c(-c4ccccc4)c(-c4ccccc4)oc3ncn2n1`, for which the growth is 99.6%.

Consider `COc1cccc(-c2nn(C(C)(C)C)cc2-c2ccnc(NCCCNS(=O)(=O)c3ccc(C)cc3)c2)c1`, for which the growth was 109%.

As for `COc1ccc(-c2nc3ccc(-c4nc5ccc(N6CCN(c7ccc(F)cc7)CC6)cc5[nH]4)cc3[nH]2)cc1OC`, the growth is 68.6%.

For the compound `O=C1NC(=S)NC(=O)C1CC(=O)n1c(-c2ccccc2)nc2ccccc21`, the growth is 110%.

Regarding `CSc1nc(NCCN2CCOCC2)c(C#N)c(-c2cccc([N+](=O)[O-])c2)n1`, the growth was 103%.

Take `N#Cc1c(-c2ccc(Cl)cc2)nc(N=Nc2c(O)[nH]c3ccc(Cl)cc23)nc1N1CCOCC1`: the growth was 95.7%.

For `Cc1ccc(NS(=O)(=O)c2ccc(-c3cnc(C4CC4)o3)cc2)cc1C`, the growth was -3.66% (active).

Take `Oc1ccccc1-c1nnc(CNc2ccc(Cl)cc2)o1`: the growth was 37%.
